Assay results published in the supplement of paper PMC10849652.
Of roughly 7,900 targets only a part is listed; those with a hit were picked by preference. About 0.6% of all pairs of compound and target were hits. Unmarked numbers belong to inactive results.

UniProt Q9BZI7, sequence (Q9BZI7 whole entry, looked up): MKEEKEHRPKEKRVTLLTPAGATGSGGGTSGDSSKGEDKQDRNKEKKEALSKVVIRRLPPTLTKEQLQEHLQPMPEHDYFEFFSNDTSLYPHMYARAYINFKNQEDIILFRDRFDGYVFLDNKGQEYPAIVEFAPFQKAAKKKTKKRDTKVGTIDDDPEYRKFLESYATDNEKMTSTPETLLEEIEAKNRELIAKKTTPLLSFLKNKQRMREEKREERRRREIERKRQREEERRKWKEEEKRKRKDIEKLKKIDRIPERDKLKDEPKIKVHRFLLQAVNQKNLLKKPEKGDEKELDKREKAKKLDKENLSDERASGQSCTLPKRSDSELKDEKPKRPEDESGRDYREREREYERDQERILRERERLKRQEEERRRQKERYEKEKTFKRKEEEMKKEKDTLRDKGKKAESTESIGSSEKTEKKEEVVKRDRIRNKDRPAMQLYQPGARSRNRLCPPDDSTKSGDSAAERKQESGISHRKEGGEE
UniProt Q01081, sequence (Q01081 whole entry, looked up): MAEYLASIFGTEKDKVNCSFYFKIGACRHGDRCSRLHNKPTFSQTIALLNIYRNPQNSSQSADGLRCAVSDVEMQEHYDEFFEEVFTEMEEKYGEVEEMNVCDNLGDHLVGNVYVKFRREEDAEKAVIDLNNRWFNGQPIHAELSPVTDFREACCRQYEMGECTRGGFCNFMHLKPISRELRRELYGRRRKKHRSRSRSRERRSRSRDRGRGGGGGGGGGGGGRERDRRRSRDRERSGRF
UniProt Q16763, sequence (Q16763 whole entry, looked up): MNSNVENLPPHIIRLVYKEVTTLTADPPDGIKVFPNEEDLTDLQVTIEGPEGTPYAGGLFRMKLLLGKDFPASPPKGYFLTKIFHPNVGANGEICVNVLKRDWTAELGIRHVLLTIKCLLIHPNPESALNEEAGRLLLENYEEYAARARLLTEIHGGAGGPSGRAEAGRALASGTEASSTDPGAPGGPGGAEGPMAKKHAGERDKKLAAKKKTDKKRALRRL
UniProt Q7L0Y3, sequence (Q7L0Y3 whole entry, looked up): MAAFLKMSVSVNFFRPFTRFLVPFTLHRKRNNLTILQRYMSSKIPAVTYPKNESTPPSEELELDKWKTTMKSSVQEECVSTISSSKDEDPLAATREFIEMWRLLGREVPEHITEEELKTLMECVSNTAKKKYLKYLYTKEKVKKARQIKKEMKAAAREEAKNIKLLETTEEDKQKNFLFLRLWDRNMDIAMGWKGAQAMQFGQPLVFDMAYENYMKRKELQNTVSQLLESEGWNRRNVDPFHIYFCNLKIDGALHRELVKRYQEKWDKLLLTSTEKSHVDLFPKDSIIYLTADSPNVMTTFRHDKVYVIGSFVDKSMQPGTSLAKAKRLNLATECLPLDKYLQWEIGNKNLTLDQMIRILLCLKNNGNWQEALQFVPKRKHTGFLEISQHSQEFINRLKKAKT
UniProt O14787, sequence (O14787 whole entry, looked up): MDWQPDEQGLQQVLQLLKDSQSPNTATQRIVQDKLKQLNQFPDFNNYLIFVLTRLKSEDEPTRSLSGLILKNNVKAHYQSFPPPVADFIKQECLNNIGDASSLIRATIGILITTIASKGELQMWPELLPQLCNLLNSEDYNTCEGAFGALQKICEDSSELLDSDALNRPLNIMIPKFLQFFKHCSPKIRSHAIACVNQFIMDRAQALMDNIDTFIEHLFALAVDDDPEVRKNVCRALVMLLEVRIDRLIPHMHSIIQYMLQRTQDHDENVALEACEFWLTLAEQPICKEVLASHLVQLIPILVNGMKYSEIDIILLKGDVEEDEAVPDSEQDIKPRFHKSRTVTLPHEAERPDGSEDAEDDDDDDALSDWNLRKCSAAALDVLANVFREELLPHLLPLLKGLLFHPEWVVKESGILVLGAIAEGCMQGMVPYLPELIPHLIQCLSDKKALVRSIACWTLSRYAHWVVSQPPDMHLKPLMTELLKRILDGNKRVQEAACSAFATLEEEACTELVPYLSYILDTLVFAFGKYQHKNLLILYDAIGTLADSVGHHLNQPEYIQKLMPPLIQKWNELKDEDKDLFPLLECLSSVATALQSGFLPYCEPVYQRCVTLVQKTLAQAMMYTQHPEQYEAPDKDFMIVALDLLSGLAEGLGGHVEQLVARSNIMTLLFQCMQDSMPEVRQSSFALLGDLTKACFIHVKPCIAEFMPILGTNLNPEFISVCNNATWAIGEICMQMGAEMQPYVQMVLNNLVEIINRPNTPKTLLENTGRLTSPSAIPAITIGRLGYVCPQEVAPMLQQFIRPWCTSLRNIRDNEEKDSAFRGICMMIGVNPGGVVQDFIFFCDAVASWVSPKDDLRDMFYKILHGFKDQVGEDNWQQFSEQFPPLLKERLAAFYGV
UniProt A0JNW5, sequence (A0JNW5 whole entry, looked up): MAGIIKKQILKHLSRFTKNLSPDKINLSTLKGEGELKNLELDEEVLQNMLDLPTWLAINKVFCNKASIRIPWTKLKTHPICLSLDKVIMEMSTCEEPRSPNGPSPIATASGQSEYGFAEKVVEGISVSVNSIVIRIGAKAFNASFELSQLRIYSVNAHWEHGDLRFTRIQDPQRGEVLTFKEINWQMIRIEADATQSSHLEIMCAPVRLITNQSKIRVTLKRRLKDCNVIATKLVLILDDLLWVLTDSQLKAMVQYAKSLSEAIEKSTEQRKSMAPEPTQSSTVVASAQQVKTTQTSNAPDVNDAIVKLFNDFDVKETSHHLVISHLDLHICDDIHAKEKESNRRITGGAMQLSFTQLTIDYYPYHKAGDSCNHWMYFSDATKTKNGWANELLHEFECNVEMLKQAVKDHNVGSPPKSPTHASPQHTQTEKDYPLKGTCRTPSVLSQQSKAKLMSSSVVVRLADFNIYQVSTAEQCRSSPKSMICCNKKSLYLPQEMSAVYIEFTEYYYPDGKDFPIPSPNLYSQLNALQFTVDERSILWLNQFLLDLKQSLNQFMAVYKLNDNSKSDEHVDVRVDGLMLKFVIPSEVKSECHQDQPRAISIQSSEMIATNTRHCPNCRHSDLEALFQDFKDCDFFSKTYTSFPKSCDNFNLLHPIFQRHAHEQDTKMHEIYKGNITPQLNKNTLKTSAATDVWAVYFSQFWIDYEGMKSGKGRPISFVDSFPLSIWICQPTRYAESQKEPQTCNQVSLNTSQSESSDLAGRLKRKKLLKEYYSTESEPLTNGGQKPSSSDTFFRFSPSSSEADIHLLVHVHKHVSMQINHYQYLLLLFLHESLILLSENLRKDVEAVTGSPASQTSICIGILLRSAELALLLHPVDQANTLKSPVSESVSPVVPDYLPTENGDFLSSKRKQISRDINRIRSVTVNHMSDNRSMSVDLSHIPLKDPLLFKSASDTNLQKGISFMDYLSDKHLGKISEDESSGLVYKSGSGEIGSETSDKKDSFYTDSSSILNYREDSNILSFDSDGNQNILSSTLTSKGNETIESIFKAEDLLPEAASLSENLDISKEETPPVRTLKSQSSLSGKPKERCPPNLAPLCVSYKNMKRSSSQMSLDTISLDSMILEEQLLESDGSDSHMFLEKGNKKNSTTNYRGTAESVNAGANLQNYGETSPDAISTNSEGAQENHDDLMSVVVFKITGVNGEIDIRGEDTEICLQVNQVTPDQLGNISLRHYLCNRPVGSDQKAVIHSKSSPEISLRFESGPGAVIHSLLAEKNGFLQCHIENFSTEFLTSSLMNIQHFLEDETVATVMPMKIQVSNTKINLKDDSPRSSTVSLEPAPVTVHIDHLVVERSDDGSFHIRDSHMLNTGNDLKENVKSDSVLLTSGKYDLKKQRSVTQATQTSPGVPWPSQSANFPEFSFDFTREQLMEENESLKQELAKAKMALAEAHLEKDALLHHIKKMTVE
UniProt P13010, sequence (P13010 whole entry, looked up): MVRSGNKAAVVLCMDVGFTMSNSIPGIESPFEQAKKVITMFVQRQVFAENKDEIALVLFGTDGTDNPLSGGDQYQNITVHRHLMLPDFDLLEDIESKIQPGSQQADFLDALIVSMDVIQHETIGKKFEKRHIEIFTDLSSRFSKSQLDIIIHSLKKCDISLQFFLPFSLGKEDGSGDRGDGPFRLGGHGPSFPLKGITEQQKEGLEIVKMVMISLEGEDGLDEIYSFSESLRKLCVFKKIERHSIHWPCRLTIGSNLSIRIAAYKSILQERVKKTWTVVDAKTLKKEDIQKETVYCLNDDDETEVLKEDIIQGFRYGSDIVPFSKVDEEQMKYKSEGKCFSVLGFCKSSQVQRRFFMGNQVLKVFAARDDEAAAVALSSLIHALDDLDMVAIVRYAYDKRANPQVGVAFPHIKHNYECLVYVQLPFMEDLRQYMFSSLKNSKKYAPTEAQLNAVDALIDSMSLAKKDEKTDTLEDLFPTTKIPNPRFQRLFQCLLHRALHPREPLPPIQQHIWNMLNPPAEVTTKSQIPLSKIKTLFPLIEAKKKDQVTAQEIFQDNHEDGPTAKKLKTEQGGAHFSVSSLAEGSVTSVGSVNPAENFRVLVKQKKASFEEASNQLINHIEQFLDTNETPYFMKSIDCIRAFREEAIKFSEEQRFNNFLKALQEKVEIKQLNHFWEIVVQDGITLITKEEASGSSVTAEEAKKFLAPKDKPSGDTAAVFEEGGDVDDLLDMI
UniProt O60701, sequence (O60701 whole entry, looked up): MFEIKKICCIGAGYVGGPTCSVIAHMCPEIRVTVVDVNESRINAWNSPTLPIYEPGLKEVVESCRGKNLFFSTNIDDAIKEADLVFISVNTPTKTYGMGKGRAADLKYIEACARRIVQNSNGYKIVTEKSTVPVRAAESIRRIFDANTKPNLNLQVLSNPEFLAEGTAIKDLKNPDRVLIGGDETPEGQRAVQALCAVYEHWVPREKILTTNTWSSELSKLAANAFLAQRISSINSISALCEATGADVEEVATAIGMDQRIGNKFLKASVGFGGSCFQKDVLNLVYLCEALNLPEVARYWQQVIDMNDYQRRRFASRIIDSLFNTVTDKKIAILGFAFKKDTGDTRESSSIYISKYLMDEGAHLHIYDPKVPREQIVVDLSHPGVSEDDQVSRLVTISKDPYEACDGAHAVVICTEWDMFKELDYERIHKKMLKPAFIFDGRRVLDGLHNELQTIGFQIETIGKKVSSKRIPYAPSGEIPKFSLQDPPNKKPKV
UniProt Q8N4H5, sequence (Q8N4H5 whole entry, looked up): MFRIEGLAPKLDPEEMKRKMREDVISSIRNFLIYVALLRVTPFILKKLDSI

The targets below were run with FC(F)(F)c1ccc(/C=C/c2nc(COc3ccc(CCCCn4ccnn4)cc3)co2)cc1 [mubritinib] (assay: log2 fold change, soluble protein after heating vs DMSO (PISA); higher = thermal stabilisation; K562 cells, 10 uM, 30 min; active = over 0.2 and 3.5 SD of the protein, either way, in both replicates (recomputed)).
Summary of the method: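 Quantification of soluble protein used TMTpro 16plex LC-MS/MS, with channel sums equalised. Samples were the supernatant after 21,000xg for 90 min of pooled aliquots from K562 cells (2×10^6 cells/mL) treated with 10 μM compound for 30 min, heated for 3 min over 48°C-58°C, and extracted in PBS with 0.5% NP-40 at 4°C. Values, from duplicates, describe thermal stability against control samples on a log2 fold-change scale.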
In the case of TRAPPC2L (UniProt Q9UL33), the log2 fold change is reported as 0.013. UGDH (UniProt O60701) showed a log2 fold change of 0.202. Target WDR7 (UniProt Q9Y4E6) has a log2 fold change of -0.118. With TOMM5 isoform 2 (UniProt Q8N4H5) the log2 fold change was 0.038. USP7 (UniProt Q93009) showed a log2 fold change of 0.068. TYW1 (UniProt Q9NV66) was tested, and the log2 fold change was -0.075. In the case of UBR2 (UniProt Q8IWV8), the log2 fold change is reported as 0.011. Target TMEM161A (UniProt Q9NX61) has a log2 fold change of 0.027. Target XPNPEP1 isoform 3 (UniProt Q9NQW7) has a log2 fold change of 0.042. XRCC6 (UniProt P12956) gave a log2 fold change of 0.043. For TNPO2 (UniProt O14787), the log2 fold change was 0.043. For TRMT10C (UniProt Q7L0Y3), the log2 fold change was 0.153. UHRF1BP1L (UniProt A0JNW5) gave a log2 fold change of 0.007. TUBA4A (UniProt P68366) showed a log2 fold change of 0.073. USP3 (UniProt Q9Y6I4) gave a log2 fold change of 0.045. Work on WBP4 (UniProt O75554) yielded a log2 fold change of 0.06. VTA1 (UniProt Q9NP79) showed a log2 fold change of 0.033. With UBE3D (UniProt Q7Z6J8) the log2 fold change was 0.009. VPS16 (UniProt Q9H269) was tested, and the log2 fold change was 0.083. For TXNRD1 (UniProt Q16881), the log2 fold change was 0.225 (active). For TMEM177 (UniProt Q53S58), the log2 fold change was 0.026. For WDCP (UniProt Q9H6R7), the log2 fold change was 0. With TMEM223 (UniProt A0PJW6) the log2 fold change was 0.044. Target VRK1 (UniProt Q99986) has a log2 fold change of 0.008. For UBE2S (UniProt Q16763), the log2 fold change was 0.002. With XRCC5 (UniProt P13010) the log2 fold change was -0.014. In the case of TMEM9 (UniProt Q9P0T7), the log2 fold change is reported as 0.025. For TRMT10A (UniProt Q8TBZ6), the log2 fold change was 0.05. With TNPO1 (UniProt Q92973) the log2 fold change was 0.005. For WARS2 (UniProt Q9UGM6), the log2 fold change was -0.569 (active). Work on VPS53 isoform 4 (UniProt Q5VIR6) yielded a log2 fold change of 0.003. TSG101 (UniProt Q99816) gave a log2 fold change of 0.052. Target U2AF1 isoform 2 (UniProt Q01081) has a log2 fold change of -0.099. For UPF3B (UniProt Q9BZI7), the log2 fold change was -0.098. In the case of VPS50 (UniProt Q96JG6), the log2 fold change is reported as 0.045. With TTC38 (UniProt Q5R3I4) the log2 fold change was 0.322.
